According to PubChem BioAssay (Tox21):
Values joined by “and” are separate entries in the source; they are usually repeats but may differ in a detail not shown here. Equal values may be shown once. Records with an inconclusive call do not appear. A call without a number means that no potency is given here. More than one record can exist for a structure, and the calls need not agree. Active and inactive are the calls of the source. Calls follow the shape of the dose curve; as a rule, active = well fitted inhibition curve with a large enough effect in the repeat runs; inconclusive = weak or mixed curves, or effect the other way; inactive = no such curve, though single readings can be large or run the other way.

Target: Nuclear receptor subfamily 1 group I member 3 (Homo sapiens) (UniProt Q14994)
Assay: qHTS assay to identify small molecule antagonists of the constitutive androstane receptor (CAR) signaling pathway (AID 1224838);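 also: HepG2 cells stably expressing hCAR with CYP2B6 luciferase reporter stimulated by CITCO; nearly all actives have a fitted effect of over 40% in size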
Details: HepG2-CYP2B6-hCAR luciferase, CITCO-stimulated, 24 h; series mostly up to 92.4 µM
Description: U.S. Tox21 Program National Center for Advancing Translational Sciences [NCATS] NIH Chemical Genomics Center [NCGC] U.S. Environmental Protection Agency [EPA] National Institutes of Environmental Health Sciences [NIEHS] National Toxicology Program [NTP] U.S. Food and Drug Administration [FDA] Tox21 Assay Overview: The constitutive androstane receptor (CAR) is a nuclear receptor which regulates multiple drug metabolizing enzymes (DMEs) and transporters. Activating CAR will generally increase the transcription and subsequent translation of CYP2B6 and CYP3A4. These two DMEs represent about 50% of the drug metabolizing potential in the body. When CAR is deactivated, the metabolizing potential in the body will decrease, subsequently increasing the toxicity in the body or lowering the therapeutic potential of a pro-drug. Recently, there have also been studies performed indicating CARs role in energy metabolism and cancer therapy. Therefore, inhibiting CARs activity could have a potential effect on diabetes and cancer. Identifying environmental toxins and compounds which modulate CAR, through the use of the Tox21 10K compound collection, will be an important step in determining the toxicity and potential therapeutic effects these factors will have on the human body.
Tox21 Assay Protocol Summary: A double-stable (hCAR and CYP2B6-2.2kb) transfected cell line, derived from human hepatoma (HepG2) cells, was utilized for the duration of the quantitative high-throughput screens. The HepG2-CYP2B6-hCAR cells suspended in DMEM culture medium supplemented with 10% FBS, 5 ug/mL blasticidin, 0.5 mg/mL geneticin, 100 U/mL penicillin and 100 ug/mL streptomycin were dispensed at 2500 cells/4 uL/well in 1536-well white solid bottom plates using a Multidrop Combi. After the assay plates were incubated at 37 C/5% CO2 for 4 hrs, 23 nL of compounds at 15 concentrations (from 5-48 columns) or positive control (from 1 to 4 columns) were transferred to the assay plates using a Pintool station. One uL of CITCO, was added using a Flying Reagent Dispenser to generate a final concentration of 50 nM CITCO inside each well. After a 24 hr incubation period at 37 C/5% CO2, four uL of ONE-Glo reagent was added into the assay plates using a Flying Reagent Dispenser. After a 30 min incubation period at room temperature, the luminescence intensity in the assay plates was measured using a ViewLux plate reader.
Potency is read from the fitted curve at half-maximal effect.

Chain of Nuclear receptor subfamily 1 group I member 3 (Homo sapiens) (Q14994 whole entry, looked up): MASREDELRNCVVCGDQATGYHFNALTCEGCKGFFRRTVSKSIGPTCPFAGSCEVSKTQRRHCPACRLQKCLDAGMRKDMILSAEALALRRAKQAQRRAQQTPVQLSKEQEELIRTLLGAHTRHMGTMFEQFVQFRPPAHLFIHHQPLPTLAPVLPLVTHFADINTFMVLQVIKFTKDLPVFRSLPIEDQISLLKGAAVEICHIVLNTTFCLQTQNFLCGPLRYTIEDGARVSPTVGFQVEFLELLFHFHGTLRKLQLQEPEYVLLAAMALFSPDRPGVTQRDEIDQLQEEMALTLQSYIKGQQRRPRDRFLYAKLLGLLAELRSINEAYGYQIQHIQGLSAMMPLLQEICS

| Structure (SMILES) | Potency | activity, negative = inhibition |
| --- | --- | --- |
| CCc1ccc(O)c(OC)c1 | inactive |  |
| O=C(c1ccccc1)C1CCCCC1 | inactive |  |
| NS(=O)(=O)c1ccc(C(=O)O)cc1 | inactive |  |
| O=C(O)CCCc1ccccc1 | inactive |  |
| NS(=O)(=O)c1cc2c(cc1Cl)NC(C1CC3C=CC1C3)NS2(=O)=O (stereo not given) | inactive |  |
| O=C(O)CCCl | inactive |  |
| Cc1ccc(C#N)cc1 | inactive |  |
| CN1C(=O)N(C)C(O)C1O (stereo not given) | inactive |  |
| Nc1ccc(S(=O)(=O)Nc2ccnn2-c2ccccc2)cc1 |  | 0.346% [at 19 µM] (inactive) |
| Cc1nc2c([nH]1)c(=O)n(C)c(=O)n2Cc1ccco1 | inactive |  |
| C[C@H](NC(CCc1ccccc1)C(=O)O)C(=O)N1CCC[C@H]1C(=O)O (stereo not given in full) | inactive |  |
| NCCCNCCSP(=O)(O)O |  | -1.02% [at 8.39 µM] (inactive) |
| NC(=O)COCCN1CCN(C(c2ccccc2)c2ccc(Cl)cc2)CC1 (stereo not given) | inactive |  |
| O=C1CCCC(=O)C1 | inactive |  |
| CCOC(C)(C)C | inactive |  |
| COc1ccc2c(c1)CCCC2=O | inactive |  |
| CN1CCC(=C2c3ccccc3CC(=O)c3sccc32)CC1 | inactive |  |
| CCCCCOC(=O)CCCCC | inactive |  |
| FC1(F)C(F)(F)C(F)(F)C2(F)C(F)(F)C(F)(F)C(F)(F)C(F)(F)C2(F)C1(F)F (stereo not given) | inactive |  |
| CC(NC(CCc1ccccc1)C(=O)O)C(=O)N1C(=O)N(C)CC1C(=O)O (stereo not given) | inactive |  |

| Structure (SMILES) | Potency | activity, negative = inhibition |
| --- | --- | --- |
| N=C(N)c1ccc2cc(OC(=O)c3ccc(N=C(N)N)cc3)ccc2c1 | inactive |  |
| C[N+](C)(C)CCCCCC[N+](C)(C)C | inactive and 26.6 µM (active) |  |
| CC(=O)OC/C=C(\C)CC/C=C(\C)CCC=C(C)C | inactive |  |
| CCCCC/C=C\CCC=O | inactive |  |
| COC(=O)c1c(Cl)c(Cl)c(C(=O)OC)c(Cl)c1Cl | inactive |  |
| C[C@@H]1CCN(C(=O)[C@H](CCCN=C(N)N)NS(=O)(=O)c2cccc3c2NC[C@H](C)C3)[C@@H](C(=O)O)C1 | inactive |  |
| CCCC(=O)O[C@]1(C(=O)CO)CC[C@H]2[C@@H]3CCC4=CC(=O)CC[C@]4(C)[C@H]3[C@@H](O)C[C@@]21C | inactive |  |
| O=c1n(CCO)c(=O)n(CCO)c(=O)n1CCO | inactive |  |
| CC(C)(C)c1nnc(NS(=O)(=O)c2ccccc2)s1 | inactive |  |
| OC[C@]1(O)OC[C@@H](O)[C@H](O)[C@@H]1O | inactive |  |
| CC(=O)CC(C)(C)C1CCCCC1 | inactive |  |
| COC(=O)CCSCCC(=O)OC | inactive |  |
| COc1ccc(CCN(C)CCCC(C#N)(c2cc(OC)c(OC)c(OC)c2)C(C)C)cc1OC (stereo not given) | inactive |  |
| C1CN(CCOCCN2CCOCC2)CCO1 | inactive |  |
| NS(=O)(=O)c1cc(C(=O)NN2C[C@H]3[C@H]4CCC(C4)[C@H]3C2)ccc1Cl | inactive |  |
| N=C(N)c1ccccc1 | inactive |  |
| CCCc1cc(C(N)=S)ccn1 | inactive |  |
| CCOC(=O)CCC(C)=O | inactive |  |
| NC(=O)c1ccc([N+](=O)[O-])cc1 | inactive |  |
| C=CCS(=O)(=O)O | inactive |  |
